From PubChem
Sampled rows, rich in hits. Any-hit rate of the full collection: about 1.7%.
GLP1R inv ag = acts as inverse agonist at human GLP-1 receptor. HEK293 GLP-1R CRE-luciferase, luminescence, 24 h; GLP-1R form is constitutively active. 410,000 compounds, 1.6% hits. AID 624417. Potency, µM (doses to about 38.3 µM), for inactives: at the top dose activity change, negative = inhibition, actives largely listed as inhibitors. P43220; further: on the % scale 0 is the no-effect control and ±100 the full control effect; nearly all actives have a fitted effect of over 55% in size
Target sequence (P43220 whole entry, looked up): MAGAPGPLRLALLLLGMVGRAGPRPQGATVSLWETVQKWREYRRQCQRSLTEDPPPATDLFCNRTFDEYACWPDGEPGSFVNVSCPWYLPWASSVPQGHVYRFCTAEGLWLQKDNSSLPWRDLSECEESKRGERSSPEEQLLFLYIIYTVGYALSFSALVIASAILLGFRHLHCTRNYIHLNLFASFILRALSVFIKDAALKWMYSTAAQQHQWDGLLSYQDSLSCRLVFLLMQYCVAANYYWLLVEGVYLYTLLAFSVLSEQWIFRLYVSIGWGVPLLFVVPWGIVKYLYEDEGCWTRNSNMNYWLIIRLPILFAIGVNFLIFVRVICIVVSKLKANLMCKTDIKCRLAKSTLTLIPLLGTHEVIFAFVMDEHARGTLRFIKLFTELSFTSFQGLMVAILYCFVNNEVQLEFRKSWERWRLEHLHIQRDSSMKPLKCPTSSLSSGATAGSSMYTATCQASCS
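Using stably transfected HEK293 (constitutively active GLP-1R, cAMP-luciferase reporter), compounds were incubated 24 hr and luciferase measured by luminescence.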
PTHR1 ag = agonists of human PTHR1 parathyroid hormone receptor; Q03431; HEK293 GP2 PTHR1 cells, GloSensor cAMP luminescence, 1 h; Potency, µM (highest dose often 115 µM), without a hit: at the top dose activation, hits mostly activators; 410,000 compounds, 0.075% hits; AID 743266; further: nearly all actives have a fitted effect of over 55% in size
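HEK-293-derived GP2 cells expressing PTHR1 and a GloSensor cAMP reporter, 3,000/well, plated overnight, given luciferin plus IBMX (each 0.5 mM as added) for 1 h at 37 °C, then compound for 1 h at 37 °C. Luminescence was read after 15 min at room temperature.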
GLP-1R agonist = GLP-1 receptor (human) agonism; HEK293 GLP-1R CRE-luciferase, luminescence, 4-6 h; cells express a hypersensitive GLP-1R form; 380,000 compounds, 0.007% hits; Potency, µM (titrated, usually from 45.6 µM), inactives show at the top dose activation, hits mostly activators; further: % of control where 0% means no effect
HEK293 tox = cytotoxic in the GLP-1 receptor inverse agonist counter-screen; 410,000 compounds, 0.13% hits; HEK293 cAMP-luciferase reporter cells, luminescence, 24 h; Potency, µM (highest dose often 38.3 µM), for inactives: at the top dose activity change, negative = inhibition, usual class: inhibitors;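 further: loss of luciferase light is scored as toxicity; on the % scale 0 is the no-effect control and ±100 the full control effect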
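Here, cytotoxicity is scored as loss of luminescence. The MLSMR collection was tested on cells seeded in medium containing 10% Nu serum, with a 24 hr compound exposure preceded by 12 hours of culture.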
Active calls of the source: *; ! = not confirmed by another sample; [ ] = dose if it differs, or a comment. The call rests on the fitted dose curve; in most records, active means well fitted curve in the direction sought with a large enough effect; inconclusive means small, poorly fitted or top-dose-only effect, or another doubt; inactive means no such curve, though single readings can be large; an effect the other way counts as inactive or inconclusive. Potency means the concentration at half of the fitted maximal effect.

What do the screens show for `Cc1ccc(-c2cc(C(=O)N3CCCC3)no2)cc1`?
GLP1R inv ag: 3.98µM*; PTHR1 ag: -48.9%; GLP-1R agonist: -13.4%; HEK293 tox: 10.7%

Results for CCOC(=O)[C@H]1[C@H]2COc3ccc(Cl)cc3[C@@H]2N2C(=O)c3cc(Br)ccc3NC(=O)[C@@]12C ?
GLP1R inv ag: 3.55µM*; PTHR1 ag: -10.2%; GLP-1R agonist: -2.4%; HEK293 tox: 1.4%

What do the screens show for `COC(=O)c1c(NC(=S)NN2CCN(C)CC2)sc2c1CCC(C)C2` (configuration not stated)?
GLP1R inv ag: 10µM*; PTHR1 ag: -20.8%; GLP-1R agonist: 15.4%; HEK293 tox: inconclusive

What do the screens show for `Cc1ccc(S(=O)(=O)N(C)c2cc(S(=O)(=O)N3CCC(C)CC3)c(C)cc2C)cc1`?
GLP1R inv ag: 12.6µM*; PTHR1 ag: -2.5%; GLP-1R agonist: -5.6%; HEK293 tox: -0.9%

What do the screens show for `COc1ccc(NC(=O)c2c(-c3ccccc3)c(-c3ccccc3)nn(C)c2=O)c(OC)c1`?
GLP1R inv ag: -23.7%; PTHR1 ag: -8.9%; HEK293 tox: -10.3%

How did CCOc1cc(/C=C2\CCC/C(=C\c3cc(Cl)c(O)c(OCC)c3)C2=O)cc(Cl)c1O do in these assays?
GLP1R inv ag: 10µM*; PTHR1 ag: -10.5%; GLP-1R agonist: -36.8%; HEK293 tox: 11.2µM*

Results for Cc1ccc(-c2cc(N)n(Cc3ccc(Cl)cc3)n2)cc1 ?
GLP1R inv ag: 11.2µM*; PTHR1 ag: -28.6%; GLP-1R agonist: 0.2%; HEK293 tox: -16.5%

How did Cc1ccc(C(=O)N(Cc2ccco2)Cc2ccco2)cc1 do in these assays?
GLP1R inv ag: -8.8%; PTHR1 ag: inactive; HEK293 tox: 8.6%

How did O=C(/C=C/c1ccc(Br)cc1)N1CCN(c2cccc(C(F)(F)F)c2)CC1 do in these assays?
GLP1R inv ag: 10µM*; PTHR1 ag: -83.9%; GLP-1R agonist: -2.2%; HEK293 tox: -11.8%

What do the screens show for `CCC(C(=O)NCc1ccco1)N(C(=O)CNS(=O)(=O)c1ccccc1)C1CCCCC1` (configuration not stated)?
GLP1R inv ag: 10.9%; PTHR1 ag: inactive; GLP-1R agonist: -4.0%; HEK293 tox: -29.6%

Results for COc1ccc(CNS(=O)(=O)c2cc(C(=O)Nc3cc(Cl)cc(Cl)c3)ccc2F)cc1 ?
GLP1R inv ag: inconclusive; PTHR1 ag: -14.6%; HEK293 tox: -8.3%

How did COc1ccc(C(=O)C/C(=C\C(=O)c2ccc(C)cc2)c2ccccc2)cc1 do in these assays?
GLP1R inv ag: 4.47µM*; PTHR1 ag: inactive; GLP-1R agonist: 0.4%; HEK293 tox: 1.3%

What do the screens show for `O=C(NCCCCc1ccccc1)c1ccccc1Cl`?
GLP1R inv ag: 5.01µM*; PTHR1 ag: -18.6%; GLP-1R agonist: 9.4%; HEK293 tox: 1.1%

How did CCn1c(=NC(=O)CSC(C)=O)sc2cc(F)ccc21 do in these assays?
GLP1R inv ag: -2.7%; PTHR1 ag: -9.7%; GLP-1R agonist: -35.5%; HEK293 tox: 9.9%

Results for COc1ccc(/C=C(\CC(=O)O)c2nc3ccccc3o2)cc1 ?
GLP1R inv ag: 8.2%; PTHR1 ag: inactive; GLP-1R agonist: 11.0%; HEK293 tox: 2.1%

What do the screens show for `O=C(Cn1c(=O)n(-c2ccc(F)cc2)c(=O)c2sc3ccccc3c21)N1CCCC1`?
GLP1R inv ag: 3.6%; PTHR1 ag: -9.5%; GLP-1R agonist: -0.2%; HEK293 tox: -9.7%

Results for COc1ccc(C(=O)c2cn(Cc3ccccc3F)c3ccc(F)cc3c2=O)cc1 ?
GLP1R inv ag: inconclusive; PTHR1 ag: inactive; HEK293 tox: 1.2%

What do the screens show for `COc1ccc(N(CC(=O)NC(C)c2ccccc2)S(=O)(=O)c2c(C)noc2C)cc1` (configuration not stated)?
GLP1R inv ag: 8.91µM*!; PTHR1 ag: -27.9%; GLP-1R agonist: -1.8%; HEK293 tox: -13.5%

How did CCOC(=O)c1ccc(NC(=S)Nc2cccc(C)n2)cc1 do in these assays?
GLP1R inv ag: 0.0%; PTHR1 ag: inactive; GLP-1R agonist: 7.8%; HEK293 tox: 1.26µM*

How did Cc1cccc(NC(=S)NC2CCCC2)n1 do in these assays?
GLP1R inv ag: 4.47µM*; PTHR1 ag: -12.1%; GLP-1R agonist: 9.3%; HEK293 tox: inconclusive

Results for CC1(C(=O)NS(=O)(=O)C2CC2)CCCN(C(=O)c2ccc(F)c(Cl)c2)C1 (configuration not stated) ?
GLP1R inv ag: 11.2%; PTHR1 ag: inactive; GLP-1R agonist: -2.3%; HEK293 tox: 0.2%

What do the screens show for `Cc1ccc(S[C@@H](CCN2CC[C@H](C)CCC2=O)c2ccccc2)cc1`?
GLP1R inv ag: inconclusive; PTHR1 ag: -84.7%; GLP-1R agonist: 13.0%; HEK293 tox: -10.4%

Results for C/C=C/c1ccc(OCCCNCC(C)O)c(OC)c1 (configuration not stated) ?
GLP1R inv ag: 5.62µM*; PTHR1 ag: -26.6%[57.5 µM]; GLP-1R agonist: 0.5%; HEK293 tox: -11.6%

How did CCOC(=O)[C@H]1[C@H]2COc3ccc(Cl)cc3[C@@H]2N2C(=O)c3cc(F)c(F)cc3NC(=O)[C@@]12C do in these assays?
GLP1R inv ag: 10µM*; PTHR1 ag: -39.8%; GLP-1R agonist: 2.7%; HEK293 tox: 6.4%

How did COC(=O)c1c(NC(=O)COC(=O)CC(NC(C)=O)c2ccccc2)sc(C)c1C (configuration not stated) do in these assays?
GLP1R inv ag: 3.2%; PTHR1 ag: inactive; GLP-1R agonist: -2.2%; HEK293 tox: 14.0%

What do the screens show for `Clc1cccc(CN2CCc3c([nH]c4ccccc34)C2)c1`?
GLP1R inv ag: inconclusive; PTHR1 ag: inconclusive; GLP-1R agonist: -0.7%; HEK293 tox: inconclusive

Results for COc1cccc(-c2nc(CS(=O)(=O)CC(=O)N3CCN(c4ccccc4)CC3)c(C)o2)c1 ?
GLP1R inv ag: inconclusive; PTHR1 ag: -41.4%; HEK293 tox: -28.2%

How did CCCn1nc(C(=O)N2CCc3ccccc32)c2ccccc2c1=O do in these assays?
GLP1R inv ag: inconclusive; PTHR1 ag: -32.4%; GLP-1R agonist: 17.2%; HEK293 tox: -1.4%

Results for COc1ccc(N2CCN(c3oc(COc4ccccc4)nc3C#N)CC2)cc1 ?
GLP1R inv ag: 2.82µM*; PTHR1 ag: -8.9%[57.5 µM]; GLP-1R agonist: 3.9%; HEK293 tox: 1.9%

Results for CN(C)CCNC(=O)c1cc2sc3ccccc3c2s1 ?
GLP1R inv ag: 3.16µM*; PTHR1 ag: inactive; GLP-1R agonist: 1.6%; HEK293 tox: inconclusive

What do the screens show for `CCCCCCOc1ccc(/C=C/C(=O)Nc2sc3c(c2C(=O)OC)CCC3)cc1OC`?
GLP1R inv ag: inconclusive; PTHR1 ag: -23.8%; HEK293 tox: inconclusive

Results for CCc1nc2c(OCc3ccc(OC(F)F)cc3)cccn2c1N(C)C(=O)c1ccco1 ?
GLP1R inv ag: -28.6%; PTHR1 ag: -61.6%; GLP-1R agonist: -1.6%; HEK293 tox: 0.8%

Results for O=C1c2ccccc2NC(c2cccc([N+](=O)[O-])c2)N1O (configuration not stated) ?
GLP1R inv ag: inconclusive; PTHR1 ag: -1.0%; GLP-1R agonist: 0.5%; HEK293 tox: -24.7%
